Measured values taken from PubChem BioAssay AID1159580 (chemical genetic matrix, 2015).
Screen size: about 5,500 compounds; about 2,000 (36%) were called active. About 18% were inconclusive and are not listed. Rule as the data show it: active = normalized growth mostly below about 0.91 (no sharp cut-off); inconclusive = no clear call, values can overlap the other calls; inactive = mostly above about 0.92. This is one part of the list.

Assay: chemical genetic growth profiling, strain panel (AID 1159580);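 also: tested at 20 µM; growth read once vehicle control cultures reached saturation at 30 °C; 1 = growth at the plate median or of vehicle wells; lower values mean less growth of the strain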
Details: growth OD

Measured: normalized growth

CCOC(=O)C1=C[C@]2(CC)CCCN3CCc4c(n1c1ccccc41)[C@@H]32
inactive: S. cerevisiae deletion strains, locus YKL009W, strain mrt4, active compounds read low 0.964 | S. cerevisiae deletion strains, locus YKL068W, active compounds read low 0.988 | S. cerevisiae deletion strains, locus YKL085W, strain MDH1 (second series), active compounds read low 0.992 | S. cerevisiae deletion strains, locus YKL085W, strain MDH1, active compounds read low 0.992 | S. cerevisiae deletion strains, locus YKL160W, strain elf1, active compounds read low 1.03 | S. cerevisiae deletion strains, locus YKL190W, strain CNB1, active compounds read low 0.982 | S. cerevisiae deletion strains, locus YKR001C, strain vps1, active compounds read low 0.933 | S. cerevisiae deletion strains, locus YKR026C, strain gcn3, active compounds read low 1.01 | S. cerevisiae deletion strains, locus YKR091W, strain srl3, active compounds read low 1.01 | S. cerevisiae deletion strains, locus YLL001W, strain dnm1, active compounds read low 1.03 | S. cerevisiae deletion strains, locus YLL026W, active compounds read low 1.02 | S. cerevisiae deletion strains, locus YLL041C, strain sdh2, active compounds read low 1.02 | S. cerevisiae deletion strains, locus YLR027C, strain aat2, active compounds read low 1.02 | S. cerevisiae deletion strains, locus YLR039C, strain RIC1, active compounds read low 0.924 | S. cerevisiae deletion strains, locus YLR058C, strain SHM2, active compounds read low 0.963 | S. cerevisiae deletion strains, locus YLR102C, strain apc9, active compounds read low 0.969 | S. cerevisiae deletion strains, locus YLR113W, strain HOG1, active compounds read low 1.01 | S. cerevisiae deletion strains, locus YLR221C, strain rsa3, active compounds read low 1.02 | S. cerevisiae deletion strains, locus YLR258W, strain gsy2, active compounds read low 1.02 | S. cerevisiae deletion strains, locus YLR262C, strain YPT6 (second series), active compounds read low 0.996 | S. cerevisiae deletion strains, locus YLR262C, strain YPT6, active compounds read low 0.852 | S. cerevisiae deletion strains, locus YLR268W, strain sec22, active compounds read low 0.923 | S. cerevisiae deletion strains, locus YLR320W, strain mms22, active compounds read low 0.986 | S. cerevisiae deletion strains, locus YLR330W, strain CHS5, active compounds read low 0.992 | S. cerevisiae deletion strains, locus YLR342W, strain FKS1 (second series), active compounds read low 0.928 | S. cerevisiae deletion strains, locus YLR342W, strain FKS1, active compounds read low 1.01 | S. cerevisiae deletion strains, locus YLR357W, strain rsc2, active compounds read low 1.07 | S. cerevisiae deletion strains, locus YLR370C, strain arc18, active compounds read low 1.02 | S. cerevisiae deletion strains, locus YLR371W, strain rom2, active compounds read low 0.985 | S. cerevisiae deletion strains, locus YLR384C, strain iki3, active compounds read low 1.04 | S. cerevisiae deletion strains, locus YLR418C, strain cdc73, active compounds read low 0.915 | S. cerevisiae deletion strains, locus YML016C, strain PPZ1, active compounds read low 0.985 | S. cerevisiae deletion strains, locus YML032C, strain rad52, active compounds read low 0.95 | S. cerevisiae deletion strains, locus YML120C, strain ndi1, active compounds read low 1.01 | S. cerevisiae deletion strains, locus YML124C, strain tub3, active compounds read low 0.979 | S. cerevisiae deletion strains, locus YMR058W, strain fet3, active compounds read low 1.02 | S. cerevisiae deletion strains, locus YMR078C, strain ctf18, active compounds read low 0.977 | S. cerevisiae deletion strains, locus YMR125W, strain sto1, active compounds read low 1.02 | S. cerevisiae deletion strains, locus YMR129W, active compounds read low 1.02 | S. cerevisiae deletion strains, locus YMR205C, strain PFK2, active compounds read low 0.995 | S. cerevisiae deletion strains, locus YMR223W, strain ubp8, active compounds read low 0.961 | S. cerevisiae deletion strains, locus YMR231W, strain pep5, active compounds read low 1.02 | S. cerevisiae deletion strains, locus YMR263W, strain SAP30, active compounds read low 0.987 | S. cerevisiae deletion strains, locus YMR307W, strain GAS1, active compounds read low 1.01 | S. cerevisiae deletion strains, locus YNL067W, strain RPL9B, active compounds read low 0.949 | S. cerevisiae deletion strains, locus YNL071W, strain lat1, active compounds read low 1.01 | S. cerevisiae deletion strains, locus YNL128W, strain TEP1, active compounds read low 0.988 | S. cerevisiae deletion strains, locus YNL183C, strain NPR1, active compounds read low 0.947 | S. cerevisiae deletion strains, locus YNL209W, strain ssb2, active compounds read low 1.05 | S. cerevisiae deletion strains, locus YNL233W, strain BNI4, active compounds read low 0.931 | S. cerevisiae deletion strains, locus YNL248C, strain rpa49, active compounds read low 1.05 | S. cerevisiae deletion strains, locus YNL250W, strain rad50, active compounds read low 0.978 | S. cerevisiae deletion strains, locus YNL271C, strain bni1, active compounds read low 0.981 | S. cerevisiae deletion strains, locus YNL298W, strain CLA4, active compounds read low 0.98 | S. cerevisiae deletion strains, locus YNL322C, strain KRE1 (second series), active compounds read low 1.02 | S. cerevisiae deletion strains, locus YNL322C, strain KRE1, active compounds read low 0.986 | S. cerevisiae deletion strains, locus YNR049C, strain mso1, active compounds read low 1.02 | S. cerevisiae deletion strains, locus YNR052C, strain pop2, active compounds read low 0.979 | S. cerevisiae deletion strains, locus YOL006C, strain TOP1, active compounds read low 0.803 | S. cerevisiae deletion strains, locus YOL012C, strain htz1 0.935 | S. cerevisiae deletion strains, locus YOL147C, strain pex11, active compounds read low 0.984 | S. cerevisiae deletion strains, locus YOR001W, strain rrp6, active compounds read low 1.02 | S. cerevisiae deletion strains, locus YOR061W, strain CKA2, active compounds read low 0.964 | S. cerevisiae deletion strains, locus YOR069W, strain VPS5, active compounds read low 0.986 | S. cerevisiae deletion strains, locus YOR070C, strain gyp1, active compounds read low 1.01 | S. cerevisiae deletion strains, locus YOR080W, strain dia2, active compounds read low 1.03 | S. cerevisiae deletion strains, locus YOR083W, strain WHI5, active compounds read low 1.01 | S. cerevisiae deletion strains, locus YOR106W, strain vam3, active compounds read low 1.04 | S. cerevisiae deletion strains, locus YOR136W, strain idh2, active compounds read low 0.978 | S. cerevisiae deletion strains, locus YOR144C, strain elg1, active compounds read low 0.994 | S. cerevisiae deletion strains, locus YOR231W, strain MKK1, active compounds read low 1.02 | S. cerevisiae deletion strains, locus YOR265W, strain rbl2, active compounds read low 1.02 | S. cerevisiae deletion strains, locus YOR270C, strain vph1, active compounds read low 0.957 | S. cerevisiae deletion strains, locus YOR290C, strain snf2, active compounds read low 1.01 | S. cerevisiae deletion strains, locus YOR316C, strain cot1, active compounds read low 0.974 | S. cerevisiae deletion strains, locus YPL051W, strain arl3, active compounds read low 1.01 | S. cerevisiae deletion strains, locus YPL055C, strain LGE1, active compounds read low 0.887 | S. cerevisiae deletion strains, locus YPL078C, strain atp4, active compounds read low 1.01 | S. cerevisiae deletion strains, locus YPL106C, strain sse1, active compounds read low 1.03 | S. cerevisiae deletion strains, locus YPL240C, strain hsp82, active compounds read low 1.04 | S. cerevisiae deletion strains, locus YPL256C, strain CLN2, active compounds read low 0.999 | S. cerevisiae deletion strains, locus YPR119W, strain clb2, active compounds read low 0.986 | S. cerevisiae deletion strains, locus YPR141C, strain kar3, active compounds read low 0.986 | S. cerevisiae deletion strains, locus YPR163C, strain tif3, active compounds read low 0.936 | S. cerevisiae deletion strains, locus YPR167C, strain met16, active compounds read low 0.989 | S. cerevisiae deletion strains, strain wtn01, active compounds read low 0.993 | S. cerevisiae strains, strain wild type, active compounds read low 0.974
active: S. cerevisiae deletion strains, locus YNL307C, strain MCK1, active compounds read low 0.879 | S. cerevisiae deletion strains, locus YOR184W, strain ser1, active compounds read low 0.859
